Source: PubChem BioAssay (NCI)
Compounds without any hit were thinned out: in the full panel of roughly 83,000, 20% have a hit.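 Activity criterion: percent growth below 10, measured after cells in 96-well plates were exposed to a single compound concentration for 48 hours.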 A number with no mark means an inactive call. Calls of active or inactive are those of the source.

What follows are molecules tested on COLO 205 colon (assay: NCI-60 one-dose screen, 48 h (100 = growth as untreated, 0 = no growth, -100 = all killed)). Conditions: 10 µM unless noted.
Method: Cells are grown in 96 well plates and exposed to the test compound for 48 hours. Compounds are tested at a single concentration, which is 10^-5 M for most compounds. The reported endpoint is percent growth (GI% or GIPRCNT), where numbers from 0 - 100% represent growth inhibition, and numbers from -100% - 0 represent cell death. For example, a value of 40 represents 60% growth inhibition. A value of 0 means no net growth occurred over the course of the experiment. A value of -40 indicates 40% of cells at the beginning of the experiment died by the end of the experiment. A value of -100 means all cells are dead at the end of the experiment.
NCI-60 Human Tumor Cell Lines Screen was performed using the standard one-dose NCI protocol, which is described in more detail at https://dtp.cancer.gov/discovery_development/nci-60/default.htm.
Compounds with GIPRCNT values below 10 were considered active. Activity score was based on GIPRCNT using the following formula: […]
Score is 0 for GIPRCNT values of 100 or above, 50 for GIPRCNT values of 0, and 100 for GIPRCNT values of -100.
With `O=C(Nc1ccc(Oc2ccc(NC(=O)Nc3ccc([N+](=O)[O-])cc3)cc2)cc1)Nc1ccc([N+](=O)[O-])cc1` the growth was -51.1% (active). `COc1ccc2nccc(/C=C/c3ccnc4ccc(OC)cc34)c2c1` was tested, and the growth was 119%. Molecule `Clc1ccccc1[C@@H]1C[C@@H]2Cc3cc(Br)c4ccccc4c3N1O2` has a growth of 33.1%. `O=C(CSc1nnc(Nc2ccccc2)s1)NCCc1ccc(F)cc1` gave a growth of 115%. `Clc1nc(Cl)c2ncn(-c3ccccc3)c2n1` was tested, and the growth was 80.9%. For `Fc1ccc([C@@H]2CCNC[C@H]2COc2ccc3c(c2)OCO3)cc1`, the growth was -77.5% (active). For `COc1cc(C(=O)/C=C/c2cccnc2Nc2ccccc2)cc(OC)c1OC`, the growth was -87.5% (active). `Cc1nn(-c2ccc(Cl)cc2)c2nc3c(nc12)c(=O)oc1ccccc13` showed a growth of 123%. With `CC(CCC(=O)O)(NC(=O)c1ccc([N+](=O)[O-])cc1)C(=O)O` (stereo not given) the growth was 107%. `Nc1ccc(C2=Nc3cccc4cccc(c34)S2)cc1` showed a growth of 100%. In the case of `COc1ccc(/C(=C2\O[C@@H]([C@H](O)CO)[C@H]3OC(C)(C)O[C@@H]23)c2cc(OC)c(OC)c(OC)c2)cc1O`, the growth is reported as 126%. `O=C(Nc1ccc(Cl)cc1Cl)Nc1ccc(-c2cccnc2)cc1N1CCC(CO)CC1` showed a growth of 16.1%. Work on `CCCCCCCC1(C)NC(=O)NC1=O` (stereo not given) yielded a growth of 120%. With `COc1ccc2c(c1)[nH]c(=O)c1c3cc(OC)c(OC)cc3cn21` the growth was -34.8% (active). With `Cc1cc(C)n2nc(SCC(=O)Nc3sc4c(c3C(N)=O)CCC4)nc2n1` the growth was 118%. In the case of `CCOc1nc(-c2ccccc2)cc2c(O)c(C(=O)n3nc(C)cc3C)[nH]c(=O)c12`, the growth is reported as 108%. `COc1ccc(-c2cc(Cc3cccs3)c(=O)n(Cn3cncn3)n2)cc1` gave a growth of 117%. With `O=C(O)c1ccc(NC(=O)c2cccc(Nc3ccnc(C(F)(F)F)c3)c2)cc1` the growth was 112%. `COc1cc(/C=C2\COc3ccc(O)cc3C2=O)cc(OC)c1` gave a growth of 81.6%. Molecule `O=C1CN(CO)C(=O)CN1CO` has a growth of 116%. `C=C1c2c(C)nn(-c3ccc(C#CCOC4OC(CO)C(O)C(O)C4O)cc3)c2N(C)C23C[C@H]1C1(C)c4c(C)nn(-c5ccc(C#CCOC6OC(CO)C(O)C(O)C6O)cc5)c4N(C)C(C)(C[C@H]12)C3` (stereo not given in full) was tested, and the growth was 8.45% (active). `c1csc([C@@H]2C[C@@H]3Cc4ccc5ccccc5c4N2O3)c1` showed a growth of 120%. `O=C(/C=C/c1ccc(O)c(O)c1)N1CCN(c2ccc(Cl)cc2)CC1` was tested, and the growth was 71.4%. With `O=c1[nH]c(=O)n(C2CC(O)C(CO)O2)cc1C(F)(F)F` (stereo not given) the growth was 69.2%. In the case of `N#Cc1ccc(NC(=O)Nc2ccc(Oc3ccc(NC(=O)Nc4ccc(C#N)cc4)cc3)cc2)cc1`, the growth is reported as -0.221% (active). `COC1=CC(c2ccc[nH]2)=N/C1=C\c1[nH]c(C)c(C(=O)CCC(=O)Oc2ccc3c(c2)CCC2C3CC[C@]3(C)C(=O)CC[C@@H]23)c1C` (stereo not given in full) gave a growth of 87.9%. `Nc1nc(SCC2(CCl)COC2)c2[nH]cnc2n1` was tested, and the growth was 106%. Molecule `CCOC(=O)C1=NN(c2ccc(Cl)cc2)C2C3N(c4ccc(Cl)cc4)N=C(C(=O)OCC)N3c3ccccc3N12` (stereo not given) has a growth of 128%. In the case of `CCC1=C(c2ccc(OC)cc2)C(C)Oc2cc(OC(C)=O)ccc21` (stereo not given), the growth is reported as 103%. Work on `COc1cc(/C=C/C(=O)c2c(-c3ccc(Cl)cc3)nc3sc(C)nn23)cc(OC)c1OC` yielded a growth of 100%. Work on `C=C(C[C@@](O)(C(=O)Oc1ccccc1)C(=O)C1CCCCC1)c1ccccc1` yielded a growth of 120%. Molecule `COc1ccc(-c2csc(NC(=O)c3cc(O)c(O)c(O)c3)n2)cc1` has a growth of 91.4%. `O=C(OC[C@H]1O[C@H](OC(=O)c2cc(O)c(O)c(OC(=O)c3cc(O)c(O)c(O)c3)c2)[C@H](OC(=O)c2cc(O)c(O)c(OC(=O)c3cc(O)c(O)c(O)c3)c2)[C@@H](OC(=O)c2cc(O)c(O)c(OC(=O)c3cc(O)c(O)c(O)c3)c2)[C@@H]1OC(=O)c1cc(O)c(O)c(OC(=O)c2cc(O)c(O)c(O)c2)c1)c1cc(O)c(O)c(OC(=O)c2cc(O)c(O)c(O)c2)c1` gave a growth of 55.1%. In the case of `COc1c(C)c2c(c(O)c1C/C=C(\C)CCC(=O)OCCN1CCOCC1)C(=O)OC2`, the growth is reported as 38.1%. In the case of `C=CCCCCCCCCC(=O)[O][Sn]([CH2]CCC)([CH2]CCC)[CH2]CCC`, the growth is reported as -86% (active). For `COc1ccc(/C=C/C(=O)Nc2cccnc2Nc2ccc(F)cc2)cc1`, the growth was 109%. `O=c1cc(-c2cccnc2)oc2c1ccc1ccccc12` gave a growth of 80.5%. In the case of `C=C(C)[C@@H]1C[C@H](O)Cc2cc(Cl)cc(Cl)c2N1`, the growth is reported as 107%. In the case of `O=C(c1ccccc1)c1ccco1`, the growth is reported as 109%. With `NCCCc1nnc(CCC(=O)c2nc3ccccc3[nH]2)o1` the growth was 111%.
